# The full list was thinned out, with hits kept by preference.
# ClpP mod – qHTS Assay for Activators of ClpP | purified B. subtilis ClpP, FRET peptide cleavage, 20 min | Potency, µM (titrated, usually from 57.5 µM), inactives show at the top dose activity change, negative = active | hit rate 1.9% among 340,000 | AID 651965, 2013; active = well fitted falling curve with a large enough effect; inconclusive = small, poorly fitted or top-dose-only effect; inactive = no such curve, though single readings can be large or run the other way; note: potency is the fitted concentration of half-maximal effect; the source files actives as falling curves though it sought activators and does not explain the sign; nearly all actives have a fitted effect of over 65% in size
#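 Buffer: 100 mM Tris/HCl pH8, 100 mM KCl, 0.05% low protease BSA, 2.5% glycerol, 0.01% Tween-20. ClpP 10 microg/mL final; 20 min RT; delta FRET normalized to ADEP and DMSO controls.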
# CBFb-RUNX1 inh – CBF-beta/RUNX1 interaction disruption; Q01196+Q13951; AlphaScreen CBFb-His/RUNX1-biotin binding, biochemical; Potency, µM (titrated, usually from 59.8 µM), inactives show at the highest dose activity, negative = inhibition, most hits filed as inhibitors; 230,000 tested, under 10 active; AID 1477; note: % of control where 0% means no effect
# Target sequence (Q01196 whole entry, looked up): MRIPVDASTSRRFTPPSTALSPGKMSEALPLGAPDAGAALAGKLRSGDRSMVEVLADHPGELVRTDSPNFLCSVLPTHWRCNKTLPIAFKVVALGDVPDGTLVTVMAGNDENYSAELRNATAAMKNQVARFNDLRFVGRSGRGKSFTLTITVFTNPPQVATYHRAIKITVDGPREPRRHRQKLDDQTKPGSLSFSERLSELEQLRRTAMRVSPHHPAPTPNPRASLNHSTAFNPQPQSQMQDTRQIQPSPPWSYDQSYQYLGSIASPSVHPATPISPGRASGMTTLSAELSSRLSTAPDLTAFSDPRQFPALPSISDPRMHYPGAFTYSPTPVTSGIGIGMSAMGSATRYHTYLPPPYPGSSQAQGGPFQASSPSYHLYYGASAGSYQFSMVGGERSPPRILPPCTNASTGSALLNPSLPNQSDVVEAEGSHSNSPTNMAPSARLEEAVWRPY
# Target sequence (Q13951 whole entry, looked up): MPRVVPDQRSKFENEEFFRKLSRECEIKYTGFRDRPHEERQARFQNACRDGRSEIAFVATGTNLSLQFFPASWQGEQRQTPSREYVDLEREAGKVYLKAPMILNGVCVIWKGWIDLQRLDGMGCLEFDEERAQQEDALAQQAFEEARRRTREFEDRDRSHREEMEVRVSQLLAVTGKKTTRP
#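 Inhibition was taken as any reduction in AlphaScreen signal from the CBF-beta–RUNX1 pair (His and biotin tags, 30 nM each), measured after compound (15 min) and bead (90 min) incubations at room temperature.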
# Apoferritin bind – candidate novel general anesthetic via apoferritin binding | P02791 | apoferritin/1-aminoanthracene competitive binding, fluorescence | Potency, µM (top dose mostly 77.5 µM), without a hit: at the highest dose activity change, negative = displacement, most hits filed as inhibitors | hit rate 0.074% among 350,000 | AID 485281; note: potency is the fitted concentration of half-maximal effect; % is set by controls: 0 for no effect and ±100 for the full control effect; nearly all actives have a fitted effect of over 20% in size
#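 Steps: apoferritin (10 uM) was premixed with half-saturated 1-AMA in PBS, compounds were pin-transferred, plates stood 10 min at room temperature, fluorescence was read at 380/535 nm, and curves were fitted with a Hill equation.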
# Integrin act MD – activators of alpha7 integrin expression for muscular dystrophy. alpha7betagal myoblasts, beta-gal FDG fluorescence, 48 h. Potency, µM (titrated, usually from 38.3 µM), without a hit: at the highest dose activation, most hits filed as activators. hit rate 0.064% among 350,000;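 note: potency is the fitted concentration of half-maximal effect; 100% = response of the positive control SU9516; nearly all actives have a fitted effect of over 60% in size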
#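 alpha7betagal+/- myoblasts (passage 13, 250/well) treated 48 h at 37C with compounds at 1:260 dilution of DMSO stock. Lysed, then beta-galactosidase activity read as FDG fluorescence (ex 480/em 540) after 30 min, with pre-read for autofluorescence.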
# Glioma ERSR ind – inducers of ER stress response in human glioma cells; U87-MG GRP78 promoter luciferase reporter, 16 h; Potency, µM, without a hit: top-dose activation, most hits filed as activators; hit rate 0.02% among 420,000; AID 602332; note: potency is the fitted concentration of half-maximal effect; series mostly up to about 76 µM; % of control where 0% means no effect; nearly all actives have a fitted effect of over 35% in size
#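 ERSR induction read as luciferase luminescence (Bright-Glo, 10 min at room temperature) in stably transfected human U87-MG glioma cells exposed to compounds for 16 h, using GRP78 as sensor.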
# N370S GC mod – N370S glucocerebrosidase modulation, Gaucher chaperone candidate | hit rate 0.092% among 330,000 | Potency, µM (highest dose often 59.4 µM), inactives show top-dose activity change, negative = inhibition, hits mostly inhibitors | N370S GC spleen homogenate, 4MU-glucoside fluorescence | P04062 | AID 2101;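 note: potency is the fitted concentration of half-maximal effect; 0% = full enzyme activity and -100% = no enzyme basal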
# An asterisk follows results filed as active; ? = inconclusive; . = no result shown; ! = a repeat was not active; [ ] = another dose, or the depositor's remark. Unless noted, calls come from the whole dose curve; as a rule, active = well fitted curve in the direction sought with a large enough effect; inconclusive = small, poorly fitted or top-dose-only effect, or another doubt; inactive = no such curve, though single readings can be large; an effect the other way counts as inactive or inconclusive.
SMILES,ClpP mod,CBFb-RUNX1 inh,Apoferritin bind,Integrin act MD,Glioma ERSR ind,N370S GC mod
O=C(Nc1ccc(Br)cc1F)c1cnn2c1NC(=C1CC1)C=C2C(F)F,3%,.,.,.,0%,.
O=C(NCCN1CCCCC1)c1ccc(Cn2c(SCc3ccc(F)cc3)nc3cccnc32)cc1,32µM*,.,-4%,.,-1%,.
Cc1cc(C(F)(F)F)nc(SCC(=O)Nc2cc(C)on2)n1,0%,8%,-8%,-17%,0%,6%
CCOC(=O)c1c(-c2ccccc2)oc2ccc(OCC(O)CNCCN(C)C)cc12 (stereo not drawn),35µM*,.,-2%,-27%,-9%,?
CCOc1ccc(NC(=O)CSc2nnc(C)n2C2CC2)cc1S(=O)(=O)N1CCCC1,25µM*,.,.,-5%,-1%,0%
CC(C)Cc1nc(C(N)=O)c2[nH]c(=O)n(-c3ccc(F)cc3)c2n1,6%,1%,-7%,3%,-4%,9%
Cn1c(SCC(=O)Nc2nc3ccccc3s2)ncc(C(=O)Nc2ccccc2)c1=O,?,.,-6%,.,-2%,.
CC(=O)NC(CCS(C)(=O)=O)C(=O)Nc1cc(Cl)ccc1Cl (stereo not drawn),-1%,9%,-6%,-6%,-7%,6%
Cc1c(C)c2cc(Cl)c(O)c(CN3CCCC(C)C3)c2oc1=O (stereo not drawn),6.3µM*,0%,423%,-5%,-3%,?
COc1ccccc1C1CN(Cc2cnn(C)c2)Cc2ccccc2O1 (stereo not drawn),.,.,.,.,-4%,.
O=C(CN1CCN(c2ccc(O)cc2)CC1)Nc1cc([N+](=O)[O-])ccc1Cl,16µM*,10%,8%,-24%,0%,-3%
COc1nc(-c2ccccc2)cc(-c2ccc(OC)c(OC)c2)n1,22µM*,?,5%,20%,2%,6%
CCOc1ccc(-c2nnc(-c3snc(-c4ccc(F)cc4)c3N=CN(C)C)o2)cc1,28µM*,-1%,-15%,-11%,-1%,1%
Cc1cccc(N(C)S(=O)(=O)c2ccc3[nH]cc(C(=O)N4CCOCC4)c(=O)c3c2)c1,?,-1%,-18%,20%,-3%,-10%
CCOc1ccc(NC(=S)N2CCc3cc(OC)c(OC)cc3C2COc2ccc3c(C)cc(=O)oc3c2)cc1 (stereo not drawn),8.9µM*,4%,-10%,-5%,2%,4%
O=S(=O)(Cc1ccc(Cl)cc1)c1ccccc1-c1nnc(-c2ccccc2)o1,32µM*,11%,-10%,3%,0%,-1%
COC(=O)c1[nH]c2ccc(C)cc2c1NC(=O)CN1CCN(c2ccccc2)CC1,22µM*,-5%,-22%,-46%,-9%,-13%
Cc1cccc2cc(CN(C(=O)c3cccc(Cl)c3)c3ccccc3)c(=O)[nH]c12,0%,.,-14%,.,-4%,.
Cc1cc2c(c(-c3cnccn3)c1)OC(CNC(=O)c1cc(C(C)C)[nH]n1)C2 (stereo not drawn),.,.,.,.,-4%,.
CCOC(=O)c1snc2c(=O)[nH]cnc12,28µM*,3%,65%,-11%[7.66 µM],0%,16%
COc1ccc2cc(C#N)c(NC(C)C)nc2c1,22µM*,22%,45%,10%,-3%,16%
CCOC(=O)c1cc2c(=O)n3ccccc3nc2n(CCCOC)c1=NC(=O)c1ccncc1,.,-3%,0%,-16%,1%,?
CC(C)CCNC(=O)C(c1cccnc1)N(CCc1ccccc1)C(=O)Cn1nnc2ccccc21 (stereo not drawn),18µM*,-9%,-2%,-21%,-6%,5%
Cc1oc(-c2ccccc2NC(=O)c2ccccc2)nc1CNC(=O)c1cccc(-n2cccn2)c1,.,.,.,.,-4%,.
Cc1ccc(C(=O)Nc2ccc(C)c(S(=O)(=O)Nc3ccccc3Cl)c2)s1,-10%,8%,-1%,-4%,-8%,5%
Nc1ccc2c(c1)C(=O)N(CCCC(=O)O)C2=O,0%,-2%,61%,-12%,-6%,3%
CN(C)c1ccc(C=Nc2ccccc2C(N)=O)cc1,25µM*,7%,0%,-16%,-12%,-14%
COc1ccccc1CNC(=O)c1nn(-c2ccc(C)cc2)c(=O)c2c1c1ccccc1n2C,14µM*,1%,-4%,-10%,-5%,17%
Cc1ncc2c(c1CNC(=O)c1cncs1)CCN(C(=O)c1ccsc1)C2,.,.,.,.,-5%,.
